Measurements from PubChem BioAssay (EPA / NIEHS).
Activity calls are given as the source filed them. Rule for the calls: active = hit-call score of the fitted dose curve at least 0.9, where 1 is the maximum; inactive = score below 0.9.

How the values were obtained:
Settings in all cases: mRNA level, 48 h; actives raise or lower the signal
[1] = read-out: Cytochrome P450 3A4 (Homo sapiens) (UniProt P08684); test: LTEA_HepaRG_CYP3A4: Life Technologies and Expression Analysis (LTEA) Assay for CYP3A4 using HepaRG (AID 2283487)
How it was run: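 CYP3A4 transcript measured by TaqMan qRT-PCR and normalized to three housekeeping genes after 48 h chemical exposure of human HepaRG cells. Top concentration 100 uM, half-log steps, 0.5% DMSO vehicle; gain or loss fitted against DMSO baseline.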

[2] = read-out: DNA damage-inducible transcript 3 (DDIT3), DDIT3 (gene 1649); test: LTEA_HepaRG_DDIT3: Life Technologies and Expression Analysis (LTEA) Assay for DNA damage-inducible transcript 3 (DDIT3) using HepaRG (AID 2283488)
How it was run: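 Eight-point concentration-response (100 uM highest, half-log dilutions) in HepaRG, 48 h, duplicate wells. Endpoint: qRT-PCR mRNA, normalized (ACTB, GAPDH, POLR2A), bidirectional fitting with DMSO as baseline.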

[3] = read-out: Pro-epidermal growth factor (Homo sapiens) (UniProt P01133); test: LTEA_HepaRG_EGF: Life Technologies and Expression Analysis (LTEA) Assay for Epidermal growth factor (EGF) using HepaRG (AID 2283489)
How it was run: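 EGF transcript measured by Fluidigm TaqMan qRT-PCR with three housekeeping genes for normalization, 48 h after dosing HepaRG cultures in duplicate (top 100 uM, half-log steps, 0.5% DMSO vehicle). Gain or loss relative to DMSO fitted.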

[4] = read-out: Early growth response protein 1 (EGR1) transcription factor, EGR1 (gene 1958); test: LTEA_HepaRG_EGR1: Life Technologies and Expression Analysis (LTEA) Assay for Early growth response protein 1 (EGR1) transcription factor using HepaRG (AID 2283490)
How it was run: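 EGR1 expression change in human HepaRG after 48 h chemical exposure, assessed by housekeeping-normalized qRT-PCR; concentration-response up to 100 uM, fitted in both directions against DMSO controls.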

[5] = read-out: Ezrin (EZR), EZR (gene 7430); test: LTEA_HepaRG_EZR: Life Technologies and Expression Analysis (LTEA) Assay for Ezrin (EZR) using HepaRG (AID 2283491)
How it was run: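 HepaRG, 48 h chemical exposure, 8-pt half-log series from 100 uM, 0.5% DMSO vehicle, duplicates. Read-out: EZR mRNA by TaqMan qRT-PCR (Fluidigm array), housekeeping-normalized; bidirectional curve fit vs DMSO baseline.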

CYP3A5 (gene 1577) = test: LTEA_HepaRG_CYP3A5: Life Technologies and Expression Analysis (LTEA) Assay for CYP3A5 using HepaRG (AID 2283493)
How it was run: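 Readout was CYP3A5 mRNA by qRT-PCR. HepaRG cultures were exposed for 48 h in serum-free induction medium to chemicals at up to 100 uM, and responses were fitted in both directions relative to DMSO vehicle.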

[6] = read-out: Fatty Acid-Binding Protein 1 (FABP1), FABP1 (gene 2168); test: LTEA_HepaRG_FABP1: Life Technologies and Expression Analysis (LTEA) Assay for Fatty Acid-Binding Protein 1 (FABP1) using HepaRG (AID 2283494)
How it was run: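 Values reflect bidirectional concentration-response fitting of FABP1 mRNA change against 0.5% DMSO controls. Human HepaRG cultures received eight half-log doses (top 100 uM) for 48 h; expression quantified by TaqMan qRT-PCR with housekeeping-gene normalization.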

[7] = read-out: Cytochrome P450 7A1 (Homo sapiens) (UniProt P22680); test: LTEA_HepaRG_CYP7A1: Life Technologies and Expression Analysis (LTEA) Assay for Cytochrome P450 7A1 (CYP7A1) using HepaRG (AID 2283496)
How it was run: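 Using 0.5% DMSO as vehicle and baseline, chemicals were tested in duplicate over an 8-point range from 100 uM on HepaRG cells for 48 h; qRT-PCR signals were normalised to ACTB, GAPDH and POLR2A.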

[8] = read-out: Glutathione S-Transferase (GSTA2), GSTA2 (gene 2939); test: LTEA_HepaRG_GSTA2: Life Technologies and Expression Analysis (LTEA) Assay for Glutathione S-Transferase (GSTA2) using HepaRG (AID 2283497)
How it was run: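 Oxidative-stress marker GSTA2 is quantified by TaqMan qRT-PCR in HepaRG cultures treated 48 h across an eight-point range to 100 uM. Expression is normalized to endogenous controls and compared with 0.5% DMSO vehicle.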

[9] = read-out: Glutamate-cysteine ligase catalytic (GCLC), GCLC (gene 2729); test: LTEA_HepaRG_GCLC: Life Technologies and Expression Analysis (LTEA) Assay for Glutamate-cysteine ligase catalytic (GCLC) using HepaRG (AID 2283498)
How it was run: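 Oxidative-stress marker GCLC is measured as mRNA change in human HepaRG liver cells after 48 h chemical treatment in 0.5% DMSO, eight concentrations from 100 uM. Activity is fitted bidirectionally against vehicle.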

[10] = read-out: growth arrest and DNA damage 45 (GADD45G), GADD45G (gene 10912); test: LTEA_HepaRG_GADD45G: Life Technologies and Expression Analysis (LTEA) Assay for growth arrest and DNA damage 45 (GADD45G) using HepaRG (AID 2283499)
How it was run: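 GADD45G transcript level by qRT-PCR (housekeeping-normalized: ACTB, GAPDH, POLR2A) after 48 h chemical treatment of a single HepaRG lot in serum-free induction medium; eight-point half-log series up to 100 uM in 0.5% DMSO, duplicates, up- or down-regulation scored.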

[11] = read-out: Glutamate-cysteine ligase regulatory (GCLM), GCLM (gene 2730); test: LTEA_HepaRG_GCLM: Life Technologies and Expression Analysis (LTEA) Assay for Glutamate-cysteine ligase regulatory (GCLM) using HepaRG (AID 2283500)
How it was run: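 In this multiplexed HepaRG gene-expression assay, GCLM mRNA change after 48 h treatment (8 concentrations, max 100 uM) was scored against DMSO by bidirectional curve fitting.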

[12] = read-out: Glutathione S-transferase M3 (GSTM3), GSTM3 (gene 2947); test: LTEA_HepaRG_GSTM3: Life Technologies and Expression Analysis (LTEA) Assay for Glutathione S-transferase M3 (GSTM3) using HepaRG (AID 2283501)
How it was run: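 GSTM3 transcript levels came from Fluidigm TaqMan qRT-PCR normalized to three housekeeping genes, fitted in both directions against DMSO. HepaRG cultures received chemicals for 48 h in serum-free induction medium (0.5% DMSO), 8 half-log concentrations up to 100 uM, duplicate.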

[13] = read-out: Hypoxia-inducible factor 1-alpha (Homo sapiens) (UniProt Q16665); test: LTEA_HepaRG_HIF1A: Life Technologies and Expression Analysis (LTEA) Assay for Hypoxia-inducible factor 1 (HIF1A) Trancription factor using HepaRG (AID 2283503);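 note: HIF1A transcript by TaqMan qRT-PCR normalized to ACTB GAPDH and POLR2A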
How it was run: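 Gain- or loss-of-signal HIF1A mRNA changes are fitted against a DMSO baseline. HepaRG cultures receive eight concentrations, highest 100 uM, for 48 h in serum-free induction medium with 0.5% DMSO.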

[14] = read-out: 3-Hydroxy-3-Methylglutaryl-CoA Synthase 2 (HMGCS2), HMGCS2 (gene 3158); test: LTEA_HepaRG_HMGCS2: Life Technologies and Expression Analysis (LTEA) Assay for 3-Hydroxy-3-Methylglutaryl-CoA Synthase 2 (HMGCS2) using HepaRG (AID 2283504)
How it was run: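 Readout is HMGCS2 transcript by qRT-PCR, housekeeping-normalised (ACTB/GAPDH/POLR2A) and fitted bidirectionally against 0.5% DMSO. Differentiated HepaRG cells received chemicals 48 h, duplicate wells, eight half-log concentrations topping at 100 uM.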

HGF (gene 3082) = test: LTEA_HepaRG_HGF: Life Technologies and Expression Analysis (LTEA) Assay for Hepatocyte Growth Facto (HGF) using HepaRG (AID 2283505)
How it was run: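 HGF transcript was quantified by TaqMan qRT-PCR against three housekeeping genes after 48 h treatment of HepaRG cells. Exposure ran in duplicate over eight half-log steps topping at 100 uM in 0.5% DMSO vehicle.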

[15] = read-out: Cytochrome P450 3A7 (Homo sapiens) (UniProt P24462); test: LTEA_HepaRG_CYP3A7: Life Technologies and Expression Analysis (LTEA) Assay for CYP3A7 using HepaRG (AID 2283492)
How it was run: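 CYP3A7 transcript measured by qRT-PCR (ACTB, GAPDH, POLR2A normalization) after 48 h chemical exposure of HepaRG cells in duplicate. Eight half-log concentrations, maximum 100 uM, 0.5% DMSO vehicle; bidirectional curve fitting against DMSO baseline.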

[16] = read-out: Cytochrome P450 4A22 (Homo sapiens) (UniProt Q5TCH4); test: LTEA_HepaRG_CYP4A22: Life Technologies and Expression Analysis (LTEA) Assay for Cytochrome P450 4A22 (CYP4A22) using HepaRG (AID 2283495)
How it was run: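 Gene expression measured by qRT-PCR against three housekeeping genes (ACTB, GAPDH, POLR2A), with gain or loss fitted relative to 0.5% DMSO vehicle. HepaRG cultures received 48 h chemical treatment, top concentration 100 uM, half-log steps, duplicate wells.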

[17] = read-out: Heat shock 70 kDa protein 1 (HSPA1A), gene 3303; test: LTEA_HepaRG_HSPA1A: Life Technologies and Expression Analysis (LTEA) Assay for Heat shock 70 kDa protein 1 (HSPA1A) using HepaRG (AID 2283502)
How it was run: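 An oxidative-stress marker readout: HepaRG cells treated 48 h in duplicate with an eight-point series (highest 100 uM) had HSPA1A mRNA quantified by TaqMan qRT-PCR. Activity was fitted in both directions using 0.5% DMSO as baseline.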

[18] = read-out: Insulin Like Growth Factor 1 (IGF1), IGF1 (gene 3479); test: LTEA_HepaRG_IGF1: Life Technologies and Expression Analysis (LTEA) Assay for Insulin Like Growth Factor 1 (IGF1) using HepaRG (AID 2283506)
How it was run: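 Endpoint: IGF1 mRNA change by qRT-PCR, housekeeping-normalized, fitted bidirectionally relative to 0.5% DMSO vehicle. Human HepaRG cells were treated 48 h in serum-free induction medium, eight half-log concentrations topping at 100 uM.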

Measured: AC50

Cytochrome P450 3A7 (Homo sapiens), sequence (P24462 whole entry, looked up): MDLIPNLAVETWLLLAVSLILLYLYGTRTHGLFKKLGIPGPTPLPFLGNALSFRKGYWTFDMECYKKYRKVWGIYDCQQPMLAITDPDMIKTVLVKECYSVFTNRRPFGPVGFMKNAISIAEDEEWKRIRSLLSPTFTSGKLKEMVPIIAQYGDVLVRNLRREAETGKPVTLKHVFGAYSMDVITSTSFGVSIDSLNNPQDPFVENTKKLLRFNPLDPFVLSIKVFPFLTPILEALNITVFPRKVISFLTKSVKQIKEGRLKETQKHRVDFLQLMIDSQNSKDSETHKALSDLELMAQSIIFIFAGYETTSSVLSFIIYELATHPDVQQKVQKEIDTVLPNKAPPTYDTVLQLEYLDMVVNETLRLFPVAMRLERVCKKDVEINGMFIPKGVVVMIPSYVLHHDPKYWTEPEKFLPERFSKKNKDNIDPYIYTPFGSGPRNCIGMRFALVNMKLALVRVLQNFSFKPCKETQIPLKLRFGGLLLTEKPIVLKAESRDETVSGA
Hypoxia-inducible factor 1-alpha (Homo sapiens), sequence (Q16665 whole entry, looked up): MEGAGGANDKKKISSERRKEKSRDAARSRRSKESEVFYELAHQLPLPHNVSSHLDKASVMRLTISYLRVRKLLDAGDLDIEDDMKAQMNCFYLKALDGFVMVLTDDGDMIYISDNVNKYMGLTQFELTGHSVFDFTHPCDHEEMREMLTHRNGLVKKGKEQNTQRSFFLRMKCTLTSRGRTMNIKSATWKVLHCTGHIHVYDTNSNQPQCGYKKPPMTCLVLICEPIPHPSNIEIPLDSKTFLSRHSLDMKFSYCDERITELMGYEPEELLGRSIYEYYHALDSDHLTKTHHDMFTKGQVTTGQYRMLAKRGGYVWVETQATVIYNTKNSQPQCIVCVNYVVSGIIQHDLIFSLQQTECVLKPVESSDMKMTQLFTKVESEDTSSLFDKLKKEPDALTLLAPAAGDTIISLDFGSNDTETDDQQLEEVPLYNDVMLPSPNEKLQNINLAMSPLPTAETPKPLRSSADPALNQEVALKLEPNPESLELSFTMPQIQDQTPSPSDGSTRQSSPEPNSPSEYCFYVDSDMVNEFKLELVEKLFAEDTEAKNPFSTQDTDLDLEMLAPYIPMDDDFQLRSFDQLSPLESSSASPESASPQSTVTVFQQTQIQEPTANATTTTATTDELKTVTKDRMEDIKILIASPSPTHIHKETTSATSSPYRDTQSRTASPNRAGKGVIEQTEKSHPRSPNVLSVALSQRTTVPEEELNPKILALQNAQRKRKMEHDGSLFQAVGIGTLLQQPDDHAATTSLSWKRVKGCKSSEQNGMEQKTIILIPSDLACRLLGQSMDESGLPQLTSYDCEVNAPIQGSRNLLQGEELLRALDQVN
Cytochrome P450 3A4 (Homo sapiens), sequence (P08684 whole entry, looked up): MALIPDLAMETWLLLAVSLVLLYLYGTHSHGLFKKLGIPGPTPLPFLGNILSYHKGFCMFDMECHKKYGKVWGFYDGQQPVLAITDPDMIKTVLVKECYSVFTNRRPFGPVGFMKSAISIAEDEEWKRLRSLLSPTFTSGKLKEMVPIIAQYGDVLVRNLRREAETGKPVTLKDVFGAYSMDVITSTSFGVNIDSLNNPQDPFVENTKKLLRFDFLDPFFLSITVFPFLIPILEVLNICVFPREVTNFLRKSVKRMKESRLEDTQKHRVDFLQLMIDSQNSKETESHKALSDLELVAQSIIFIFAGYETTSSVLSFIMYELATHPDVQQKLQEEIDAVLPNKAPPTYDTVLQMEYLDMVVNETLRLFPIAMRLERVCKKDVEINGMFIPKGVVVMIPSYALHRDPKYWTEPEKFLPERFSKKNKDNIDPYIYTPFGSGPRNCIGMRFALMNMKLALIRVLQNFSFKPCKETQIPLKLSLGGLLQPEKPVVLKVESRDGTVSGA

Nc1ccc(-c2ccc(N)cc2)cc1
active: [7] 1.44 µM
not listed: [15] | [16] | [17] | [18]
inactive: all other assays above

COc1ccc(O)c(C(C)(C)C)c1
active: [1] 66.4 µM
not listed: [16] | [17] | [18]
inactive: all other assays above

CCNc1nc(NC(C)C)nc(SC)n1
active: [1] 2.44 µM | [6] 28.3 µM | [7] 35.5 µM | [10] 63.9 µM | [14] 50 µM
not listed: [16] | [17] | [18]
inactive: all other assays above

ClC1=C(Cl)[C@]2(Cl)[C@@H]3[C@@H]4C[C@@H]([C@H]5O[C@@H]45)[C@@H]3[C@@]1(Cl)C2(Cl)Cl
active: [2] 62.8 µM | [6] 0.0265 µM | [16] 34.2 µM | [7] 0.0248 µM | [8] 50 µM | [13] 0.0315 µM | [14] 50 µM
not listed: [1] | [18]
inactive: all other assays above

ClC1=C(Cl)[C@]2(Cl)[C@@H]3[C@H]4C[C@H]([C@@H]5O[C@H]45)[C@@H]3[C@@]1(Cl)C2(Cl)Cl
active: [2] 50 µM | [15] 2.94 µM | [6] 1.86 µM | [7] 17.4 µM | [8] 32.6 µM | [14] 30.5 µM | [18] 5.52 µM
not listed: [1] | [16] | [17]
inactive: all other assays above

CCCN(CCC)N=O
not listed: [16] | [17]
inactive: all other assays above

CC(C)C(=O)OCC(C)(C)C(OC(=O)C(C)C)C(C)C (stereo not given)
not listed: [16] | [17] | [18]
inactive: all other assays above
